Measurements taken from ChEMBL document CHEMBL1157539, “Thousands of chemical starting points for antimalarial lead identification” (Nature, 2010).

Test system: HepG2
Experiment: GSK_TCMDC: Percent inhibition of human HepG2 cell line. Test compounds present at 10uM.
Format: functional

SMILES | Inhibition [%]
CCCCCCN1CCN(Cc2cccc(NC(=O)c3ccc(Cl)c(Cl)c3)c2)CC1.O=C(O)C(F)(F)F | 31
CC(C)NCc1ccc(-c2ccc(-c3nc4cc(C(F)(F)F)ccc4[nH]3)s2)cc1.O=C(O)C(F)(F)F | 30
CN(C)CC(O)C(c1ccccc1)c1cccc(Br)c1.Cl (stereo not given) | 22
CCCCCn1c(Sc2ccc(C#N)c([N+](=O)[O-])c2)nnc1-c1ccc(Cl)cc1 | 18
COc1ccc2nccc([C@@H](O)CN3CCC(NCc4ccc(OC)c(NC(C)=O)c4)CC3)c2c1 | 0
Nc1nc(O)c2cc(CN(C=O)c3ccc(C(=O)N[C@@H](CCC(=O)O)C(=O)O)cc3)ccc2n1 | 0
CC(C)(C)OC(=O)NCc1ccc(Nc2nnc(-c3cccc(C(=O)NCCC(c4ccccc4)c4ccccc4)c3)o2)cc1 | 0
N#Cc1cccc(NC(=O)c2cccc(S(=O)(=O)NC3CCN(CC4CCCCC4)C3)c2)c1.O=C(O)C(F)(F)F (stereo not given) | 29
CS(=O)(=O)O.NC1=NC(CCc2ccccc2)N(c2ccccc2)C(N)=N1 (stereo not given) | 1
O=C(NCCCCN1CCN(c2cccc3ccccc23)CC1)c1ccc(NC(=O)c2ccc(Cl)cc2)cc1 | 38
Cc1cc(C)c(NC(=O)N[C@H]2CCN(CCCCCNC(=O)/C=C/c3ccc(Cl)c(Cl)c3)C2)c(C)c1 | 12
CC(C)(C)C1CCC(CC2=C(C(=O)O)c3ccccc3C2=O)CC1 (stereo not given) | 0
FC(F)(F)c1ccc2[nH]ccc(=NN=Cc3cccnc3)c2c1 | 0
FC(F)(F)c1ccc2[nH]ccc(=NN=Cc3ccccc3Cl)c2c1 | 0
COc1ccc2nccc(N3CCC(SCCNCc4ccc5c(n4)NC(=O)CS5)C3)c2n1.Cl (stereo not given) | 34
Cc1ccc(NC(=O)c2ccc(N3CCN(c4ccncc4)CC3)cc2)cc1F.O=C(O)C(F)(F)F | 47
COc1ccc(COc2cc(NCCCN)nc3ccccc23)cc1 | 3
CC(C)N1CCN(c2ccc(OCCCCN3CCN(c4cccc(Cl)c4Cl)CC3)cc2Cl)CC1.Cl | 63
NC(=O)c1ccccc1Nc1nc(Nc2ccc(N3CCOCC3)cc2)ncc1[N+](=O)[O-].O=C(O)C(F)(F)F | 53
N#Cc1ccc2[nH]cc(CN3CCC4(CC3)CN(CCNCc3ccccc3)C(=O)CO4)c2c1.O=C(O)C(F)(F)F | 0

SMILES | Inhibition [%]
CC(C)Cc1c(O)nc(SCCN2CCOCC2)[nH]c1=O.Cl | 19
CN(Cc1ccccc1)C1CCCN(c2cc(NC(=O)c3cccs3)ccn2)C1.O=C(O)C(F)(F)F (stereo not given) | 2
CCC(C)OC(=O)C1=C(C)NC2=C(C(=O)CC(c3ccc(OC)c(OC)c3)C2)C1c1ccc(O)cc1 (stereo not given) | 3
O=C(N[C@H]1CCN(CCc2ccc(O[C@H]3CCNC3)c(Br)c2)C1)c1ccc(Cl)c(Cl)c1.O=C(O)C(F)(F)F | 28
CCNC(=O)N1CCc2ccc(Oc3nc(NCc4ccccc4OC)ncc3C)cc2CC1.O=C(O)C(F)(F)F | 0
Cn1cc(-c2ccnc3[nH]c(-c4cccc(CNC5CCC(O)CC5)c4)cc23)cn1.O=C(O)C(F)(F)F (stereo not given) | 48
O=C(Nc1ccc2c(c1)OCO2)c1cc(-c2cccnc2)nc2ccc(Cl)cc12 | 9
Br.CC(C)c1ccc(OCCCON2C(=N)N=C(N)NC2(C)C)cc1 | 69
Cl.Nc1c2c(nc3ccc(NC(=O)CCCCCc4ccccc4)cc13)CCCC2 | 32
O=C(O)C(F)(F)F.O=S(=O)(NC1CCCCN(Cc2ccccc2O)C1)c1ccc(C(F)(F)F)cc1 (stereo not given) | 1
Cl.N=C(N)NN=Cc1c2ccccc2c(Cl)c2ccc(Cl)cc12 | 97
O=C(COc1ccccc1)N(Cc1ccc(-c2ccc(CNC3Cc4ccccc4C3)cc2)cc1)C1CCNCC1.O=C(O)C(F)(F)F | 26
O=C(Nc1cccc(CN2CCCN(Cc3cccc(O)c3)CC2)c1)c1ccc(Cl)c(Cl)c1.O=C(O)C(F)(F)F | 25
COc1ccccc1CN1CCC(NC(=O)c2ccc(-c3cccc(C(F)(F)F)c3)s2)CC1.O=C(O)C(F)(F)F | 83
Cl.c1cc(COc2ccc(C3=NCCN3)cc2)nc(COc2ccc(C3=NCCN3)cc2)c1 | 8
COc1ccc(Oc2ccc(-c3c(C)[nH]c(C)c(Cl)c3=O)cc2)cc1 | 0
CCN1CCN(CCCNc2c3ccc(Cl)cc3nc3ccc(OC)cc23)CC1.Cl | 34
Nc1nccc2ccc(OC3CCCCC3)cc12.O=CO | 24
c1ccc(Oc2ccc(Nc3ccnc4cc(-c5ccc(CN6CCOCC6)o5)ccc34)cc2)nc1 | 5
CC(C)NCc1cccc(-c2cccc(NC(=O)c3cccc(C#N)c3)c2)c1.O=C(O)C(F)(F)F | 12
